According to article PMC7862700, “An all-to-all approach to the identification of sequence-specific readers for epigenetic DNA modifications on cytosine”:

Columns and labels:
Experiment in all cases: DAPPL (digital affinity profiling via proximity ligation, sequencing); 10 mM Tris-HCl pH 7.5, 50 mM NaCl, 1 mM DTT, 4% glycerol, room temperature, 30 min; GST-TFs on glutathione beads, 16-mer random dsDNA library, 0.1% formaldehyde crosslink after washing; high values mean tight binding
FLI1 = biological target: T1, FLI1 (Homo sapiens, UniProt Q01543 1-452); conditions: protein: recombinant; tags: N-terminal GST; dsDNA, one strand shown
T1 sequence: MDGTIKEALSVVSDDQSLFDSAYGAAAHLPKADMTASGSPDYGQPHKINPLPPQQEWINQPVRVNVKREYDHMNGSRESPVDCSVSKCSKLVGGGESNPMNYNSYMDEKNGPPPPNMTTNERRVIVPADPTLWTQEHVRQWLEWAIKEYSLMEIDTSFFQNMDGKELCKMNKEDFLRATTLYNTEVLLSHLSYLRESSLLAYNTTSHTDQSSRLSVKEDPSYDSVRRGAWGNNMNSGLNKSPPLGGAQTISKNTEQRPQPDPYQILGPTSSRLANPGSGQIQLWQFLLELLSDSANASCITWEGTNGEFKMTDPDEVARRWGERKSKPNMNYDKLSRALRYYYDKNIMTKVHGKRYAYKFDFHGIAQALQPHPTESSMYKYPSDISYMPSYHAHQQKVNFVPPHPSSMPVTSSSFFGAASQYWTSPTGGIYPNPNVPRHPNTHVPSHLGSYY
Summary of the method: (§1)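 After expression in yeast as GST fusions, human transcription factors were bound to glutathione beads, DNA-barcoded and mixed with a tag-only sample. The pools were incubated with 200 nmole of a 16-mer random double-stranded DNA library in Tris/NaCl/DTT/glycerol buffer (30 min, room temperature), washed and crosslinked with 0.1% formaldehyde. Proximity ligation with BsaI/T4 ligase ran for 1 h at 37 °C, before PCR amplification and sequencing on an Illumina NextSeq500. Binding signal is a hexamer's read frequency for a factor divided by its frequency for the tag-only sample.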

ELK1 = biological target: T2, ELK1 (Homo sapiens, UniProt P19419 1-428); conditions: protein: recombinant; tags: N-terminal GST; dsDNA, one strand shown
T2 sequence: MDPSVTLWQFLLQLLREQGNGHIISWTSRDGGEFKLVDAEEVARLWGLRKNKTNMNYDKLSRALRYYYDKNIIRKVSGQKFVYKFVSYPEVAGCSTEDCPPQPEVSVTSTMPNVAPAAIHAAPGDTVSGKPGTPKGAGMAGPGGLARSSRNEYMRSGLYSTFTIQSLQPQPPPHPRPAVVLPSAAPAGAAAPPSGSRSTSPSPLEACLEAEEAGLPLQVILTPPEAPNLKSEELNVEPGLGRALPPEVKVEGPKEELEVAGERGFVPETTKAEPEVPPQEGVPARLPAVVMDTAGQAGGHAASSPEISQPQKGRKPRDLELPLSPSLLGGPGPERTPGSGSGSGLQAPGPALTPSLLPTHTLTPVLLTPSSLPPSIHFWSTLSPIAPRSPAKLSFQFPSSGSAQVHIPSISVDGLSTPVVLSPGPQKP
Summary of the method: as §1

GABPA = biological target: T3, GABPA (Homo sapiens, UniProt Q06546 1-454); conditions: protein: recombinant; tags: N-terminal GST; dsDNA, one strand shown
T3 sequence: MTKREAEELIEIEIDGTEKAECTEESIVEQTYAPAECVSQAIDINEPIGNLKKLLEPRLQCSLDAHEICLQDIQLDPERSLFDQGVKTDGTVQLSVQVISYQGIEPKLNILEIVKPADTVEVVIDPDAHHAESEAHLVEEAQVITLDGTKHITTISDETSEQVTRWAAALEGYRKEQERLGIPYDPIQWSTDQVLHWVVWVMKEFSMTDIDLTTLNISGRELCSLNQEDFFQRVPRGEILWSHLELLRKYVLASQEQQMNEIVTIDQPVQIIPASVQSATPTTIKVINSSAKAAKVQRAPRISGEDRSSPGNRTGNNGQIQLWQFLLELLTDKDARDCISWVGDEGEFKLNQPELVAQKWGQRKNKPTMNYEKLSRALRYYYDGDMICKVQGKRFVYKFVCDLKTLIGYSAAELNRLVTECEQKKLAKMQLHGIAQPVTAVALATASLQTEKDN
Summary of the method: as §1

ERG = biological target: T4, ERG (Homo sapiens, UniProt P11308 1-479); conditions: protein: recombinant; tags: N-terminal GST; dsDNA, one strand shown
T4 sequence: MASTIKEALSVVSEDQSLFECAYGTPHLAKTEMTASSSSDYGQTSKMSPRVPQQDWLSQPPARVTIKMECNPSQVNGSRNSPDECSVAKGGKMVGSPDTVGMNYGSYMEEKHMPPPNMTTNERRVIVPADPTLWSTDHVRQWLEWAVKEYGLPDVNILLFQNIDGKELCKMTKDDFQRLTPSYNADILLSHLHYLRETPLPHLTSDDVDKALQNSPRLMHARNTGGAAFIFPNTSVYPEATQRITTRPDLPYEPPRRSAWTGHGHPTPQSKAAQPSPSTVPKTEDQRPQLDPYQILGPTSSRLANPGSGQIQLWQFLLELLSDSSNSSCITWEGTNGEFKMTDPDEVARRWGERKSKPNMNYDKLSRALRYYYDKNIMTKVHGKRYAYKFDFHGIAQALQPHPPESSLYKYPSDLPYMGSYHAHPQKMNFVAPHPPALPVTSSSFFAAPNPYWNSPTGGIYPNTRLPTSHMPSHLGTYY
Summary of the method: as §1

ELF1 = ELF1 (Homo sapiens, UniProt P32519 1-619); conditions: protein: recombinant; tags: N-terminal GST; dsDNA, one strand shown
Summary of the method: as §1

EHF = biological target: T5, EHF (Homo sapiens, UniProt Q9NZC4 1-300); conditions: protein: recombinant; tags: N-terminal GST; dsDNA, one strand shown
T5 sequence: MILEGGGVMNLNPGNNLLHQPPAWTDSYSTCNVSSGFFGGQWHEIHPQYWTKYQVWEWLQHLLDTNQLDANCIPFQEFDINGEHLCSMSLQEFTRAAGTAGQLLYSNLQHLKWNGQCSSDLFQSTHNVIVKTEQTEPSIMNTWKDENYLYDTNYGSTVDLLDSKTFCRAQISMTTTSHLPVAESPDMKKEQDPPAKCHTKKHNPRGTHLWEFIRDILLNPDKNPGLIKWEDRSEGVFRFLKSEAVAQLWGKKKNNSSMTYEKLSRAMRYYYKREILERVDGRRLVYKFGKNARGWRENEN
Summary of the method: as §1

SPI1 = SPI1 (Homo sapiens, UniProt P17947 1-270); conditions: protein: recombinant; tags: N-terminal GST; dsDNA, one strand shown
Summary of the method: as §1

SPIB = SPIB (Homo sapiens, UniProt Q01892 1-262); conditions: protein: recombinant; tags: N-terminal GST; dsDNA, one strand shown
Summary of the method: as §1

ELK3 = biological target: T6, ELK3 (Homo sapiens, UniProt P41970 1-407); conditions: protein: recombinant; tags: N-terminal GST; dsDNA, one strand shown
T6 sequence: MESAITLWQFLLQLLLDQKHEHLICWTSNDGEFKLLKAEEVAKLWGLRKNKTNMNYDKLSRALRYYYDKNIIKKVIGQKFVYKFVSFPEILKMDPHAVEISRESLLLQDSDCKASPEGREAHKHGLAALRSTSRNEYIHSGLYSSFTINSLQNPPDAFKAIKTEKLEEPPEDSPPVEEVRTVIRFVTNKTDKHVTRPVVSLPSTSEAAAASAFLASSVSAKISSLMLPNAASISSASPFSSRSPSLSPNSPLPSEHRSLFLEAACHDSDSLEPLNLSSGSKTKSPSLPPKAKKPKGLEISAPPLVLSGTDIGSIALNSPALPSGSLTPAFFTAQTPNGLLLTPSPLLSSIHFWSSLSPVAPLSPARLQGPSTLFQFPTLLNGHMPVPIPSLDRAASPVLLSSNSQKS
Summary of the method: as §1

FEV = biological target: T7, FEV (Homo sapiens, UniProt Q99581 1-238); conditions: protein: recombinant; tags: N-terminal GST; dsDNA, one strand shown
T7 sequence: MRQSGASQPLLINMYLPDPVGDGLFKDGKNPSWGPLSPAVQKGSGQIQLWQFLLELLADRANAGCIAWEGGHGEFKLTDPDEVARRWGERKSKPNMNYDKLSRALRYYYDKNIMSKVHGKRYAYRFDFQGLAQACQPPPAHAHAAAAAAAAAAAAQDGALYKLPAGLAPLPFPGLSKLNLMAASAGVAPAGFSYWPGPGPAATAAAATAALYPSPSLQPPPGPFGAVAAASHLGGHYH
Summary of the method: as §1

ETV5 = ETV5 (Homo sapiens, UniProt P41161 1-510); conditions: protein: recombinant; tags: N-terminal GST; dsDNA, one strand shown
Summary of the method: as §1

HSF1 = HSF1 (Homo sapiens, UniProt Q00613 1-529); conditions: protein: recombinant; tags: N-terminal GST; chain copies: 3; dsDNA, one strand shown
Summary of the method: as §1

SPIC = biological target: T8, SPIC (Homo sapiens, UniProt Q8N5J4 1-248); conditions: protein: recombinant; tags: N-terminal GST; dsDNA, one strand shown
T8 sequence: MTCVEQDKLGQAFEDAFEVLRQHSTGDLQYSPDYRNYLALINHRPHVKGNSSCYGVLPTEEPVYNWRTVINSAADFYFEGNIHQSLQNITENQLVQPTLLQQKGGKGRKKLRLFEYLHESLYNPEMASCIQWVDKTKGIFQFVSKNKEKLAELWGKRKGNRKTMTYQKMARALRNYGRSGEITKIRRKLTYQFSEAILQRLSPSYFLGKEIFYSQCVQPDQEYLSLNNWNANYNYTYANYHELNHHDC
Summary of the method: as §1

ELF4 = ELF4 (Homo sapiens, UniProt Q99607 1-663); conditions: protein: recombinant; tags: N-terminal GST; dsDNA, one strand shown
Summary of the method: as §1

ELK4 = biological target: T9, ELK4 (Homo sapiens, UniProt P28324-2 1-405); conditions: protein: recombinant; tags: N-terminal GST; dsDNA, one strand shown
T9 sequence: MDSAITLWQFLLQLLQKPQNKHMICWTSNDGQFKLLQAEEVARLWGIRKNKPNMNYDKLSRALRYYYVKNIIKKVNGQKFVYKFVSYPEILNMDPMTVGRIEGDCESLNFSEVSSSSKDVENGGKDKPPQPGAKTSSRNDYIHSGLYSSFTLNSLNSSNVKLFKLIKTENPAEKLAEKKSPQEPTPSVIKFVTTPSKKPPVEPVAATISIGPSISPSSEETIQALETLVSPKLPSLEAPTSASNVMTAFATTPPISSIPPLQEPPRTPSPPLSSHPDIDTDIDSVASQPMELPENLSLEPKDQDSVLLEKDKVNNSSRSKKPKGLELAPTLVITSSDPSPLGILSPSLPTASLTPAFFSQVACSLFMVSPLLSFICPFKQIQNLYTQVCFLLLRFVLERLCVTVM
Summary of the method: as §1

ETV2 = biological target: T10, ETV2 (Homo sapiens, UniProt O00321 1-342); conditions: protein: recombinant; tags: N-terminal GST; dsDNA, one strand shown
T10 sequence: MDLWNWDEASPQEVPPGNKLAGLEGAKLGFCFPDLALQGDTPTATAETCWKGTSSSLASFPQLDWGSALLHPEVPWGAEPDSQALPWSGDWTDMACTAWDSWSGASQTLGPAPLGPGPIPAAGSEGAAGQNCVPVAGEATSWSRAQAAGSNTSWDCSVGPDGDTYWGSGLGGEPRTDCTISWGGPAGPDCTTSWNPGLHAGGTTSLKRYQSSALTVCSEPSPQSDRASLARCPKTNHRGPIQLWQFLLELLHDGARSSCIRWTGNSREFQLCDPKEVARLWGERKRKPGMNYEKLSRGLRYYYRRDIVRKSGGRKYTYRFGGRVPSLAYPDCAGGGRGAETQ
Summary of the method: as §1

ELF3 = biological target: T11, ELF3 (Homo sapiens, UniProt P78545 1-371); conditions: protein: recombinant; tags: N-terminal GST; dsDNA, one strand shown
T11 sequence: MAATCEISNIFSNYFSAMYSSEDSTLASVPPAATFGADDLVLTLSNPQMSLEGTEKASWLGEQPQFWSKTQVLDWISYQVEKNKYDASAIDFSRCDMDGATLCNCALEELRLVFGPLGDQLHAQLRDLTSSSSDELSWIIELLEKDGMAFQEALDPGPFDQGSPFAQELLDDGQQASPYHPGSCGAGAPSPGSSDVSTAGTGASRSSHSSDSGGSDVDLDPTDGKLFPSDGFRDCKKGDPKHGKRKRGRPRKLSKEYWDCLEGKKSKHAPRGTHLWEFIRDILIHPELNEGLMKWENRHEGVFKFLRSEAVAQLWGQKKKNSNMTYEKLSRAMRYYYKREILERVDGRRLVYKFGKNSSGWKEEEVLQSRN
Summary of the method: as §1

ETV1 = ETV1 (Homo sapiens, UniProt P50549 1-477); conditions: protein: recombinant; tags: N-terminal GST; dsDNA, one strand shown
Summary of the method: as §1

HSF1, sequence (Q00613 whole entry): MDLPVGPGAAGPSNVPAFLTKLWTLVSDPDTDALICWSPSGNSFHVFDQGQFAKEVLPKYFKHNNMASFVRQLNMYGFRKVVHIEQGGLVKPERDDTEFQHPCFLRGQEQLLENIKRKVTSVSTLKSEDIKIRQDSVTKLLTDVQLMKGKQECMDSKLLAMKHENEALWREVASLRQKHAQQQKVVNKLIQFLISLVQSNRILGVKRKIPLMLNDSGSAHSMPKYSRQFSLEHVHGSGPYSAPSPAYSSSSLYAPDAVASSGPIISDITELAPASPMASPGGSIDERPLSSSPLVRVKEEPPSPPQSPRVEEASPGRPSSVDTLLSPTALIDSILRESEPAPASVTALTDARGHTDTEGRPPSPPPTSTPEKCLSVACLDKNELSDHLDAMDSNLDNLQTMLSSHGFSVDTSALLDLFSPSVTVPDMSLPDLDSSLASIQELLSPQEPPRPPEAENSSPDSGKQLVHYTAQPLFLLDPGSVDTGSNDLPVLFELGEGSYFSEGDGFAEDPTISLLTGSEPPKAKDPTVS
ELF1, sequence (P32519 whole entry): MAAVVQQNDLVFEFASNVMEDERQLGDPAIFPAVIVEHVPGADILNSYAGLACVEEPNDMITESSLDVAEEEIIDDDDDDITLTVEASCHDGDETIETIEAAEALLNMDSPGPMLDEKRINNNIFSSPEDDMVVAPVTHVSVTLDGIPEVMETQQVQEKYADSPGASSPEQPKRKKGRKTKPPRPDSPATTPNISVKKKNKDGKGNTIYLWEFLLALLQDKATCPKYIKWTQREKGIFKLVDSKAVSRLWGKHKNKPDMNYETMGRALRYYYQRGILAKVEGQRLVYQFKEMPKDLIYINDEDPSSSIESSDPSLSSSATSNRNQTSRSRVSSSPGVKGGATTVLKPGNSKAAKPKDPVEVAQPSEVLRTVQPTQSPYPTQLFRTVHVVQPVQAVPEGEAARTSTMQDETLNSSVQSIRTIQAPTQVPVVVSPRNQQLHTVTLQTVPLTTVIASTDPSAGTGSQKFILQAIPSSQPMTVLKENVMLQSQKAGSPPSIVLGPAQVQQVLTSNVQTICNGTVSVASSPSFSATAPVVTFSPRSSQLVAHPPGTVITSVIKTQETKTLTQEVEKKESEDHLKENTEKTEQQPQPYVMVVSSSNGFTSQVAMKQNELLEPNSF
ETV1, sequence (P50549 whole entry): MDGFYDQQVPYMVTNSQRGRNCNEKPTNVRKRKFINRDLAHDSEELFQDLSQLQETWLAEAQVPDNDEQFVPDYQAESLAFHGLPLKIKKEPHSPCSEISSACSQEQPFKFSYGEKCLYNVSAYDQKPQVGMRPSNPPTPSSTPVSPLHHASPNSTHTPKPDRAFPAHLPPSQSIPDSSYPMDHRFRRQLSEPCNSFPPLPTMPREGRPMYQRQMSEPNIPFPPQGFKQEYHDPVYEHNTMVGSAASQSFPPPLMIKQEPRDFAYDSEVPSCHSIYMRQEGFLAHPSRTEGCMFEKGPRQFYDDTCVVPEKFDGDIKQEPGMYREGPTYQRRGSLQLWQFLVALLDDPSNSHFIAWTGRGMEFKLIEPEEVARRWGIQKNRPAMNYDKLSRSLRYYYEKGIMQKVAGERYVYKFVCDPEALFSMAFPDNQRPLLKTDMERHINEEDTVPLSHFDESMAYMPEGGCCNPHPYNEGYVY
ELF4, sequence (Q99607 whole entry): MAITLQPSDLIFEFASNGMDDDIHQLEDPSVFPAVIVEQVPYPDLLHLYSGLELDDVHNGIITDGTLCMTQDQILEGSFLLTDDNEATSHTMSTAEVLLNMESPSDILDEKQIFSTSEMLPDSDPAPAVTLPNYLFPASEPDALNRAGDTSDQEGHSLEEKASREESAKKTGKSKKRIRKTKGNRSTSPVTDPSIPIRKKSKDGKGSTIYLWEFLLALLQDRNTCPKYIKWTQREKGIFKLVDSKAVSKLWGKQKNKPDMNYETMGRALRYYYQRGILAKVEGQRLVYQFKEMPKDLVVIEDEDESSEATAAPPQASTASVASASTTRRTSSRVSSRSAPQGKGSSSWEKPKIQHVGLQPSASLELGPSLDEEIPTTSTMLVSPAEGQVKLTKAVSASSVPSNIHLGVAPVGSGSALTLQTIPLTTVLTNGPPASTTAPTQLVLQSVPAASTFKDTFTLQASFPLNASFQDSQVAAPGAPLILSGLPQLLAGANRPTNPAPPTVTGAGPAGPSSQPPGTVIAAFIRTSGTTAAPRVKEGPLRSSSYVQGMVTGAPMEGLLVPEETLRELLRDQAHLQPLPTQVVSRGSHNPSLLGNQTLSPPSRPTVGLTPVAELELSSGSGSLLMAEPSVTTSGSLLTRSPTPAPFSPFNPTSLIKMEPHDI
SPIB, sequence (Q01892 whole entry): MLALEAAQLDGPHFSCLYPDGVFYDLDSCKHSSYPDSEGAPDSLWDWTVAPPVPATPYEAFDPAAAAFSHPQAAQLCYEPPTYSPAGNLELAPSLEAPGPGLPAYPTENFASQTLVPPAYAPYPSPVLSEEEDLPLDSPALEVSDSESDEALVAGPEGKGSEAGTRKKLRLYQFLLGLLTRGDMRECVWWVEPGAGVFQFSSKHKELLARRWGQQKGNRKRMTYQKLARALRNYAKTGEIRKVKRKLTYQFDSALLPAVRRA
ETV5, sequence (P41161 whole entry): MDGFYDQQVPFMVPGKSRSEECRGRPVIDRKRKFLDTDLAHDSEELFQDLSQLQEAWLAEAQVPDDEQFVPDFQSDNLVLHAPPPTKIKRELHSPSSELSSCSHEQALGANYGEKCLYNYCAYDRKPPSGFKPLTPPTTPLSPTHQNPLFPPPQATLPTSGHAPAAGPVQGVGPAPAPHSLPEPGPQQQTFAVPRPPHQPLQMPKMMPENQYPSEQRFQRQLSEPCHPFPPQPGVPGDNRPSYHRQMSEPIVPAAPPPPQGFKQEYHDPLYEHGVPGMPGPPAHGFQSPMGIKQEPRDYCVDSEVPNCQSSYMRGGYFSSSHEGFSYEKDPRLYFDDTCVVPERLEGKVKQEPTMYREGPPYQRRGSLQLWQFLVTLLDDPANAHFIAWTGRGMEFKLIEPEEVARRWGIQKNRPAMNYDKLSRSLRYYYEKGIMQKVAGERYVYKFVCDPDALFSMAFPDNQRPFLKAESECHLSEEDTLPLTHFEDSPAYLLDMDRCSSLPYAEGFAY

In the case of CGTCCT, the binding signal (FLI1) is reported as 1.28 fold enrichment (6-mer frequency, TF over GST control), the binding signal (ELK1) is reported as 1.44 fold enrichment (6-mer frequency, TF over GST control) and the binding signal (GABPA) is reported as 1.32 fold enrichment (6-mer frequency, TF over GST control). For the same sequence, the binding signal (ERG) was 1.41 fold enrichment (6-mer frequency, TF over GST control), the binding signal (ELF1) was 1.3 fold enrichment (6-mer frequency, TF over GST control) and the binding signal (EHF) was 1.37 fold enrichment (6-mer frequency, TF over GST control). The binding signal (SPI1) was 1.42 fold enrichment (6-mer frequency, TF over GST control), the binding signal (SPIB) was 1.38 fold enrichment (6-mer frequency, TF over GST control) and the binding signal (ELK3) was 1.47 fold enrichment (6-mer frequency, TF over GST control). The binding signal (FEV) was 1.38 fold enrichment (6-mer frequency, TF over GST control), the binding signal (ETV5) was 1.32 fold enrichment (6-mer frequency, TF over GST control) and the binding signal (HSF1) was 1.08 fold enrichment (6-mer frequency, TF over GST control). The binding signal (SPIC) was 1.27 fold enrichment (6-mer frequency, TF over GST control), the binding signal (ELF4) was 1.44 fold enrichment (6-mer frequency, TF over GST control) and the binding signal (ELK4) was 1.4 fold enrichment (6-mer frequency, TF over GST control). For the same sequence, the binding signal (ETV2) was 1.66 fold enrichment (6-mer frequency, TF over GST control), the binding signal (ELF3) was 1.31 fold enrichment (6-mer frequency, TF over GST control) and the binding signal (ETV1) was 1.24 fold enrichment (6-mer frequency, TF over GST control).
